The text below walks through data of PubChem BioAssay (NCATS).

Records with an inconclusive call do not appear. Unmarked numbers belong to inactive results. Activity calls are given as the source filed them. The call rests on the fitted dose curve.
On the % scale 0 is the no-effect control and ±100 the full control effect.

Chain of Nucleoprotein (Lymphocytic choriomeningitis virus (strain Armstrong)) (P09992 whole entry, looked up): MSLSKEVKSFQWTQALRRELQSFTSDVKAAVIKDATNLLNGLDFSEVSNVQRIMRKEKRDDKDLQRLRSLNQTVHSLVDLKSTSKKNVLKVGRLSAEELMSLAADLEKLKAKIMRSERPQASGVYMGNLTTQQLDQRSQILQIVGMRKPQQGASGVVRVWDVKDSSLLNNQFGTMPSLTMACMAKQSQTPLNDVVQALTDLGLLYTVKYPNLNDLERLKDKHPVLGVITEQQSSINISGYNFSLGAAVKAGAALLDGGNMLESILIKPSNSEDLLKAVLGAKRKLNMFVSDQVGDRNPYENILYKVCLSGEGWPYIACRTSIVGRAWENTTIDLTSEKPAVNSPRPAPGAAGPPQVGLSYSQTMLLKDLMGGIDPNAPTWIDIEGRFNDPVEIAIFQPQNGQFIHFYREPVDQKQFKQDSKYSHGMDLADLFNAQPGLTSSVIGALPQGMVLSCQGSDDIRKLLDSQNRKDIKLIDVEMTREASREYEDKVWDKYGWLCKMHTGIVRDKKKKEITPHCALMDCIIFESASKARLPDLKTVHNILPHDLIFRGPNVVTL

The experiment has as its target Nucleoprotein (Lymphocytic choriomeningitis virus (strain Armstrong)) (UniProt P09992). Nature of the experiment: qHTS for Inhibitors of the Functional Ribonucleoprotein Complex (vRNP) of Lymphocytic Choriomeningitis Arenaviruses (LCMV): LCMV Primary Screen - GLuc reporter signal (AID 1347086). Further: nearly all actives have a fitted effect of over 70% in size. Conditions: LCMV minigenome vRNP cell assay, Gaussia luciferase reporter; series mostly up to 57.5 µM; activity change, negative = inhibition: at the top concentration.
As to `C[N+]1(CC2COC(c3ccccc3)(c3ccccc3)O2)CCCCC1` (stereo not given), the “activity change, negative = inhibition” value was -1.42% [at 24.7 µM].
Consider `CCCCCCc1ccc(O)cc1O`, for which the “activity change, negative = inhibition” value was 16.7%.
On the same count and under the same terms, next, `COc1ccc(C(Cl)=C(c2ccc(OC)cc2)c2ccc(OC)cc2)cc1`: 1.3%; `c1ccc(C(O[C@H]2CCCN(CCc3ccc4c(c3)OCO4)C2)c2ccccc2)cc1`: -0.538%.
Turning to `Fc1ccc(C(c2ccc(F)cc2)N2CCN(C/C=C/c3ccccc3)CC2)cc1`, the Potency result was “inactive”.
